Compound activity as filed in PubChem BioAssay.
CRFR2-BP antag: antagonists of CRF-BP/CRF-R2 complex, primary screen, cell-based, HEK293, calcium dye fluorescence, uHTS. CRF-induced calcium fluorescence. inhibition, % at 11.8 µM. 350,000 tested, 0.59% active;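 active means inhibition of the ligand-induced calcium signal above about 50% at the single tested concentration, limit read from the data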
CRFBP-R2 agonist: agonists of CRF-BP/CRF-R2 complex, primary screen, cell-based, HEK293, calcium dye fluorescence, uHTS; CRF-binding protein / CRF receptor 2 complex (human); calcium dye fluorescence (FLIPR); percent of saturating CRF peptide response; activation, % at 13.2 µM; 350,000 tested, 0.46% active; AID 588473, 2011;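 active means activation of at least 50%, plus an integration ratio under a set limit after plate pattern correction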;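 further: plate controls were neutral control wells without compound for no effect and CRF at EC100 for full effect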
ANO1 activ: TMEM16A chloride channel activators or potentiators, primary screen, cell-based, HTS; 340,000 tested, 0.3% active; HEK293 TMEM16A/YFP-H148Q/I152L, iodide quench fluorescence; stronger effect = lower value; Anoctamin-1 (Mus musculus), Q8BHY3; B-score at 10 µM;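 active means fluorescence-ratio B-score plate-corrected deviation score at least 3 library SD below zero, with starting fluorescence score within 5 deviations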;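 further: channel opened by trigger with iodide after compound preincubation; score built on the fluorescence ratio of max minus min over baseline; more negative score means more quench and so TMEM16A activation or potentiation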
Target sequence (Q8BHY3 whole entry, looked up): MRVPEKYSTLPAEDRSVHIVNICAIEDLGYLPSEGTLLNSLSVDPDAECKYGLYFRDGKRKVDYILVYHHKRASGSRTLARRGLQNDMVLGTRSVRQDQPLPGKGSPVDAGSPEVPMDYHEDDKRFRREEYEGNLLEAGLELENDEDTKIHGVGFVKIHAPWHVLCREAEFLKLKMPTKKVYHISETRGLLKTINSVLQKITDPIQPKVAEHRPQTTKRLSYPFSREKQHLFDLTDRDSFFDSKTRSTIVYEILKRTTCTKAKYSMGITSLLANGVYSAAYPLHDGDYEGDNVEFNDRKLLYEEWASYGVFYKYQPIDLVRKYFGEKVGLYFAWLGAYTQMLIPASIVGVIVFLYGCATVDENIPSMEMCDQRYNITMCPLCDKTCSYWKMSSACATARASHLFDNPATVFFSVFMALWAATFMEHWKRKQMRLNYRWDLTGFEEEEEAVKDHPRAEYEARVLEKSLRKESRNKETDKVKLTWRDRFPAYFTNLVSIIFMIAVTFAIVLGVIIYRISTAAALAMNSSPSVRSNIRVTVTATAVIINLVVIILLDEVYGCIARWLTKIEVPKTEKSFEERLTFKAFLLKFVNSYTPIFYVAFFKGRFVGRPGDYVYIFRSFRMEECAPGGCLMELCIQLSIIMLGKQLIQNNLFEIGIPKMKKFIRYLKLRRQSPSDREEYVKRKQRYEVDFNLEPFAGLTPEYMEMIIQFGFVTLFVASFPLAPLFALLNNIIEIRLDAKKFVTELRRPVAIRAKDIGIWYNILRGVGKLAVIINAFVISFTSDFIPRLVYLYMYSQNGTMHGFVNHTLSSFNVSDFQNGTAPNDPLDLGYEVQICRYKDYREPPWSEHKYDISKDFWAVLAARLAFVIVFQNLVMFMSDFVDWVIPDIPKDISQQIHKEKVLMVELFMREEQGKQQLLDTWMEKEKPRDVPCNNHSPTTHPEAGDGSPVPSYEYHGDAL
RTF Ca sens inh: cardiac RTF calcium sensitivity inhibitors, primary screen, biochemical, IANBD-TnC fluorescence, EC70 calcium | Troponin I, cardiac muscle (Homo sapiens) + Troponin T, cardiac muscle (Homo sapiens) + … | inhibition, % at 7.15 µM | AID 493244, 2011 | IANBD-labeled cardiac RTF, Ca2+ fluorescence | 340,000 tested, 0.12% active;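 active means inhibition above the mean inhibition of all tested compounds plus 3 SD, cut at about 17% in these data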;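 further: assay run at fixed EC70 calcium of 1.6 mM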
RTF Ca sens act: cardiac RTF calcium sensitivity activators, primary screen, biochemical, IANBD-TnC fluorescence, EC20 calcium; Troponin I, cardiac muscle (Homo sapiens) + Troponin T, cardiac muscle (Homo sapiens) + …; IANBD-labeled TnC RTF fluorescence at EC20 calcium; 0% EC20 calcium, 100% full calcium; activation, % at 7.2 µM; 340,000 tested, 0.24% active; AID 493008, 2010;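 active means activation above the mean over all tested compounds plus 3 SD, cut at about 30% in these data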;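 further: rise in fluorescence read as greater calcium sensitivity of cardiac thin filaments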
TMEM16A inh: TMEM16A chloride channel inhibitors, primary screen, cell-based, HTS | Anoctamin-1 (Mus musculus), Q8BHY3 | HEK293 TMEM16A/YFP iodide influx fluorescence, ionomycin | normalized B-score (activity score, 25-100; higher = stronger inhibition) at 10 µM | 310,000 tested, 1.2% active | AID 588511, 2011;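 active means ratio plate-corrected score three or more library SD toward inhibition, starting fluorescence score within five deviations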;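 further: score derived from kinetic fluorescence span divided by baseline fluorescence per well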
* marks the source's active call; other numbers are inactive results; i = inactive; / = no result shown. Compounds with a hit are over-represented: about 2.4% of the library has one in this group of screens.

SMILES	CRFR2-BP antag	CRFBP-R2 agonist	ANO1 activ	RTF Ca sens inh	RTF Ca sens act	TMEM16A inh
COc1ccccc1NC(=O)COC(=O)c1ccc2c(=O)n3c(nc2c1)CCC3	5.0	-0.5	/	/	/	/
c1ccc(C2CN3CCSC3=N2)cc1 (stereo not drawn)	89.1*	-2.4	i	5.9	11.1	i
COc1ccc(-c2cc(-c3ccccc3)c(C#N)c(S(C)=O)n2)cc1 (stereo not drawn)	39.5	-0.3	-8.06*	3.6	-0.4	i
COc1cc(/C=C/C(=O)OCC(=O)N(CC(C)C)c2c(N)n(Cc3ccccc3)c(=O)[nH]c2=O)ccc1O	-41.3	119.6*	-21.8*	-3.3	-5.2	/
CCC(=O)OCc1c(C(F)(F)F)nn(C)c1Sc1ccc(Cl)cc1	6.4	-0.9	i	-4.6	-3.3	i
O=C(COC(=O)C1(c2ccc(Cl)cc2)CCCC1)Nc1ncc(C(F)(F)F)cc1Cl	-0.2	2.7	i	-3.8	-4.5	100*
Cc1onc(-c2ccccc2)c1C(=O)NC(=S)NNC(=O)c1ccccc1O	-138.2	202.3*	i	-2.9	-0.7	100*
COc1ccc(Cl)cc1C(=O)NNC(=O)COC(=O)c1cccs1	104.1*	-1.4	i	3.6	0.8	/
O=C(N/N=C/c1ccccn1)c1cccs1	62.0*	0.1	i	3.3	-0.4	i
COc1cc(C(=O)Nc2sc(C)c(C)c2C(=O)O)cc(OC)c1OC	4.4	-0.3	i	-7.2	2.0	i
CCOC(=O)CCCCC1C(CCCC(=O)OCC)C=NN1C (stereo not drawn)	-17.2	2.8	i	-17.9	-0.5	/
Cc1ccc(C(=O)O)cc1NC(=S)NC(=O)c1ccc(COc2ccccc2)cc1	32.4	1.9	i	-6.4	2.9	25*
CCOC(=O)c1ccc(CC2S/C(=C(\C#N)C(C)=O)NC2=O)cc1 (stereo not drawn)	-3.7	-0.9	i	-0.9	3.6	i
CCOC(=O)c1c(NC(=O)c2cc(CC(C)C)on2)sc(C(C)=O)c1C	-15.5	4.7	i	-5.1	-4.4	i
C#CCOCCOCCOCCNc1nc(N2CCN(C(=O)CCCCCCCCCCNC(=O)[C@H](CO)n3cc(CCCSC)nn3)CC2)nc(N2CCN(C(=O)CCCCCCCCCCNC(=O)[C@H](CCCCN)n3cc(CCO)nn3)CC2)n1	-18.9	3.9	i	-3.5	-0.4	/
CC(C)(C)C1CCc2onc(C(=O)Nc3cnn(Cc4ccc(F)cc4)c3)c2C1 (stereo not drawn)	7.4	0.1	i	-8.3	8.5	i
Cc1ccc(S(=O)(=O)Nc2ccccc2-c2ccccc2NS(=O)(=O)c2ccc(C)cc2)cc1	19.2	-1.2	i	-1.1	-2.6	100*
CCOC(=O)c1nnn(-c2nonc2N)c1CN(C)C1CCCCC1	60.1*	-2.5	i	-4.9	-0.7	i
O=C(C[C@H]1C(=O)N(Cc2ccccc2)C[C@@H]1c1ccc(Br)cc1)Nc1ccc(Br)cc1	-4.0	0.8	/	/	/	/
COc1ccc(/C=N/Nc2ccc([N+](=O)[O-])cc2S(=O)(=O)N2CCN(C)CC2)cc1	-51.6	56.0*	i	-3.5	3.6	i
COC(=O)CN1CCN(C(c2ccccc2)c2ccccc2)CC1	5.9	0.5	i	-4.4	-2.8	i
Cc1[nH]n(C(N)=S)c(=O)c1N=Nc1cccc([N+](=O)[O-])c1C	-2.3	5.9	i	-2.2	-1.1	25*
CCN(C(=O)c1ccccc1)c1ccc([N+](=O)[O-])cc1	-4.6	-3.7	i	-1.1	0.3	i
CCCCCCc1cc2cc(S(=O)(=O)c3ccc(F)cc3)c(=O)oc2cc1O	11.4	54.2*	i	-6.1	-18.9	i
CCOCCCn1c(SCc2nc3ccccc3s2)nc2ccccc2c1=O	-72.9	51.5*	i	1.2	1.6	i
SMILES	CRFR2-BP antag	CRFBP-R2 agonist	ANO1 activ	RTF Ca sens inh	RTF Ca sens act	TMEM16A inh
Cc1n[nH]c2ccc([N+](=O)[O-])cc2c1=O	35.6	6.7	/	/	/	/
CCCOc1ccc(NC(=O)c2c(-c3ccccc3)noc2C)cc1	3.9	-0.2	i	-1.4	1.6	i
COc1ccccc1CNC(=O)CCC(=O)N1CCOc2ccc(Cl)cc21	5.2	-6.0	i	-12.2	5.6	i
Nc1ccc(NC(=O)c2cccc(C(=O)Nc3ccc(N)cc3Cl)c2)c(Cl)c1	-8.3	4.3	i	1.6	0.9	i
Cc1ccccc1-n1c(O)c(/C=C/C=Nc2ccccc2)c(=O)[nH]c1=O	-85.7	81.4*	i	-135.1	123.5*	i
O=[N+]([O-])c1cccnc1SCc1c(F)cccc1Cl	19.6	0.4	i	-3.7	-3.6	i
Cc1ccc(N=Nc2c(C)[nH]n(C(N)=S)c2=O)cc1C	-3.8	-0.4	i	-3.0	-5.6	i
COc1ccc(S(=O)(=O)Nc2ccc(CC#N)cc2)cc1	10.1	-0.5	i	-6.6	6.1	i
Cc1ccc2c(COC(=O)c3n[nH]c4ccccc34)cc(=O)oc2c1	-10.9	-0.5	i	3.1	4.4	i
COCCCNC(=O)CCNS(=O)(=O)c1ccc(C)cc1	-7.3	5.7	i	-13.0	0.4	25*
CCCCC1(C)OC(=O)C(=Cc2ccc(N(CC)CC)cc2)C(=O)O1 (stereo not drawn)	-50.5	59.4*	i	-5.7	5.1	i
CCOC(=O)Cc1csc(NC(=S)NC(=O)c2ccc(Cl)cc2)n1	34.4	9.7	i	-14.6	7.0	i
CCOC(=O)c1c(NC(=O)c2cc(C(C)C)on2)sc(C(C)=O)c1C	-3.9	1.2	-11.9*	2.4	3.5	i
CC1=NNC(=O)/C1=C\c1cn(-c2ccccc2)nc1-c1cccs1	-56.5	80.2*	i	-4.2	3.1	i
COc1cc(C)c(C)cc1S(=O)(=O)N1CCCCC1c1cccnc1 (stereo not drawn)	0.4	-1.2	-6.01*	0.0	-8.4	i
COc1ccc(CNC(=S)N/N=C(/C)c2ccccc2)cc1	-2.5	-0.3	i	/	/	25*
COc1cc(/C=N/c2oc(C)c(C)c2C#N)cc(Br)c1O	-3.2	5.2	i	-7.4	0.1	i
COCCNc1nc2c(S(=O)(=O)c3cc(C)ccc3C)nnn2c2ccccc12	50.3*	0.4	i	4.0	-0.8	i
